Assay [1] is described as follows: Tanguay_ZF_120hpf_JAW_legacy: (Legacy) Oregon State University Tanguay Lab 120 Hour Post-fertilization zebrafish Assay for Jaw Malformation (AID 2283638).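 As to AC50: active means more embryos with jaw malformation than DMSO controls.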 The essentials:
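Static waterborne exposure of dechorionated wild-type (Tropical 5D) zebrafish from 6 to 120 hpf at 28C, 0.64% DMSO vehicle; 5uM trimethyltin chloride served as positive control. Jaw morphology recorded as binary at 120 hpf.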

A short description of assay [2]: Tanguay_ZF_120hpf_OTIC_legacy: (Legacy) Oregon State University Tanguay Lab 120 Hour Post-fertilization zebrafish Assay for Otic Vesicle Malformation (AID 2283639). The essentials:
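Otic vesicle malformation is read as a yes/no morphology call at 120 hpf. Exposure is static at 28C with 0.64% (vol/vol) DMSO; embryos that die are excluded from non-mortality endpoints.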

A short description of assay [3]: Tanguay_ZF_120hpf_PE_legacy: (Legacy) Oregon State University Tanguay Lab 120 Hour Post-fertilization zebrafish Assay for Pericardial Edema (AID 2283640).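 As to AC50: potency for increased incidence of pericardial edema versus DMSO baseline.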 In short, it runs like this:
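Read-out is the presence or absence of pericardial edema at 120 hpf under brightfield, with gain of signal fitted against DMSO controls. Larvae (5D wild-type) were statically exposed at 28C with 0.64% final DMSO.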

A short description of assay [4]: Tanguay_ZF_120hpf_BRAI_legacy: (Legacy) Oregon State University Tanguay Lab 120 Hour Post-fertilization zebrafish Assay for Brain Malformation (AID 2283641). The essentials: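 Brain malformation in Tropical 5D zebrafish was recorded as a binary endpoint after static compound exposure from early development to 120 hpf at 28C. Activity was analysed against DMSO as negative control.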

The nature of assay [5]: Tanguay_ZF_120hpf_SOMI_legacy: (Legacy) Oregon State University Tanguay Lab 120 Hour Post-fertilization zebrafish Assay for Somite Malformation (AID 2283647). In short, it runs like this:
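5D WT zebrafish; chorion removed 4 hpf; 1 embryo/well from 6 hpf; static exposure to 120 hpf, 28C, 0.64% DMSO final. Endpoint: somite malformation, binary, brightfield. Mortality excluded.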

A short description of assay [6]: Tanguay_ZF_120hpf_PFIN_legacy: (Legacy) Oregon State University Tanguay Lab 120 Hour Post-fertilization zebrafish Assay for Pectoral Fin Malformation (AID 2283648).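 Also: each larva judged yes or no for fin defect by brightfield with dead larvae skipped.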 The essentials: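 5D WT zebrafish; pronase dechorionation 4 hpf; 1 embryo/well at 6 hpf; static exposure to 120 hpf, 28C, sealed, foil-covered; final DMSO 0.64% v/v; 5 uM trimethyltin chloride positive control; fin defect scored yes/no.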

Assay [7] can be described thus: Tanguay_ZF_120hpf_CFIN_legacy: (Legacy) Oregon State University Tanguay Lab 120 Hour Post-fertilization zebrafish Assay for Caudal Fin Malformation (AID 2283649). In short, it runs like this: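 Embryos were collected from Tropical 5D wild-type adults and dechorionated at 4 hpf. At 6 hpf each was exposed, one per well, at 0.64% DMSO and 28C. At 120 hpf fin morphology was scored; dead embryos were excluded.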

Assay [8] in a line: Tanguay_ZF_120hpf_SWIM_legacy: (Legacy) Oregon State University Tanguay Lab 120 Hour Post-fertilization zebrafish Assay for Swim Bladder Malformation (AID 2283654).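 Also: swim bladder malformation in each larva scored yes or no under brightfield.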 The essentials: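 Embryos lacking chorions were exposed individually and statically to test chemical from 6 to 120 hpf at 28C, with 0.64% DMSO as vehicle. At 120 hpf, swim bladder malformation was recorded as present or absent by brightfield microscopy.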

Assay [9] is described as follows: Tanguay_ZF_120hpf_TRUN_legacy: (Legacy) Oregon State University Tanguay Lab 120 Hour Post-fertilization zebrafish Assay for Truncated Body (AID 2283655). In short, it runs like this: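 5D wild-type larvae; pronase dechorionation; static exposure 6→120 hpf, 28C; DMSO 0.64% final; 5uM trimethyltin chloride positive control. Readout: presence/absence of truncated body, analyzed relative to DMSO.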

The nature of assay [10]: Tanguay_ZF_120hpf_NC_legacy: (Legacy) Oregon State University Tanguay Lab 120 Hour Post-fertilization zebrafish Assay for Notochord and Tail Malformation (AID 2283656). The essentials: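 Dechorionated 5D zebrafish, 1/well from 6 hpf; static exposure to 120 hpf, 28C, sealed, dark; final DMSO 0.64% v/v. NC scored binary (present/absent); dead embryos not scored. Fit vs DMSO baseline, gain direction.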

Assay [11] can be described thus: Tanguay_ZF_120hpf_TR_legacy: (Legacy) Oregon State University Tanguay Lab 120 Hour Post-fertilization zebrafish Assay for Touch Response (AID 2283667). In short, it runs like this:
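5D WT embryos; static exposure to 120 hpf, 28C, sealed/dark; DMSO 0.64% v/v final. TR scored present/absent; dead embryos excluded. Pos ctrl 5uM trimethyltin chloride.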

Assay [12] is described as follows: Tanguay_ZF_120hpf_PIG_legacy: (Legacy) Oregon State University Tanguay Lab 120 Hour Post-fertilization zebrafish Assay for Pigmentation Malformation (AID 2283650). The essentials:
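Pronase dechorionation at 4 hpf; embryos plated at 6 hpf, one per well; static exposure, sealed and foil-covered, 28C, to 120 hpf; pigmentation read by brightfield, binary; DMSO 0.64% baseline, 5uM trimethyltin chloride positive control.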

Read-out in assay [13]: solute carrier (SLC22A6), SLC22A6 (gene 9356)
Kind of assay: LTEA_HepaRG_SLC22A6: Life Technologies and Expression Analysis (LTEA) Assay for solute carrier (SLC22A6) using HepaRG (AID 2283653; active = hit-call score of the fitted dose curve at least 0.9, where 1 is the maximum; inactive = score below 0.9). The note with it: mRNA level, 48 h; actives raise or lower the signal. In short, it runs like this:
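This endpoint tracks SLC22A6 mRNA induction or suppression in human HepaRG cultures after 48 h dosing, concentrations reaching 100 uM. Values derive from bidirectional fitting against DMSO controls.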

Read-out in assay [14]: solute carrier (SLC10A1), SLC10A1 (gene 6554)
Kind of assay: LTEA_HepaRG_SLC10A1: Life Technologies and Expression Analysis (LTEA) Assay for solute carrier (SLC10A1) using HepaRG (AID 2283657; active = hit-call score of the fitted dose curve at least 0.9, where 1 is the maximum; inactive = score below 0.9). The conditions noted are these: mRNA level, 48 h; actives raise or lower the signal. The essentials:
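Transcript levels were measured by qRT-PCR after human HepaRG cells received test chemical for 48 hours, up to 100 uM in half-log dilutions. Values come from bidirectional concentration-response fitting relative to 0.5% DMSO vehicle.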

Read-out in assay [15]: matrix metalloproteinase-1 (MMP1), MMP1 (gene 4312)
Kind of assay: LTEA_HepaRG_MMP1: Life Technologies and Expression Analysis (LTEA) Assay for matrix metalloproteinase-1 (MMP1) using HepaRG (AID 2283658; active = hit-call score of the fitted dose curve at least 0.9, where 1 is the maximum; inactive = score below 0.9). The conditions noted are these: mRNA level, 48 h; actives raise or lower the signal. In short, it runs like this: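 Bidirectional concentration-response fitting relative to 0.5% DMSO gives the endpoint, derived from MMP1 mRNA levels (qRT-PCR) in human HepaRG cells treated 48 h with chemicals up to 100 uM.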

Assay [16] concerns Thyroperoxidase (TPO), gene 54314. Kind of assay: CCTE_Simmons_AUR_rTPO: CCTE's Amplex UltraRed Assay for Thyroperoxidase (TPO) Inhibition, Simmons Lab (AID 2283662).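 As to AC50: potency for loss of signal meaning inhibition of peroxidase activity.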 In short, it runs like this: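 Endpoint is decreased Amplex UltraRed fluorescence after a 30-min, 37C reaction of rat thyroid microsomes with 300 uM H2O2. Eight test concentrations (5 nM–87.5 uM final) in 0.5% DMSO, three biological replicates each.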

Assay [17] is described as follows: CCTE_Simmons_CellTiterGLO_HEK293T: Viability Assessment in CCTE's Assays for Thyroperoxidase (TPO) Inhibition, Simmons Lab (AID 2283665).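 As to AC50: cells exposed to compound for 24 h before readout; actives reduce ATP signal below DMSO vehicle meaning cytotoxicity.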 The essentials:
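Cytotoxicity counter-screen: human HEK293T cells in low-serum (1% FBS) medium receive test chemical, 5 nM to 87.5 uM final, for 24 h; ATP is quantified by luciferase luminescence.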

Read-out in assay [18]: Cytochrome P450 (CYP24A1_1), CYP24A1 (gene 1591)
The experiment in a line: LTEA_HepaRG_CYP24A1_1: Life Technologies and Expression Analysis (LTEA) Assay for Cytochrome P450 (CYP24A1_1) using HepaRG (AID 2283671; active = hit-call score of the fitted dose curve at least 0.9, where 1 is the maximum; inactive = score below 0.9). The note with it: mRNA level, 48 h; actives raise or lower the signal. The essentials: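 In this test, gene induction or suppression of CYP24A1 in human HepaRG liver cells is measured by qRT-PCR after 48 h chemical treatment (eight concentrations, maximum 100 uM). Values are fitted bidirectionally relative to DMSO.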

Assay [19] is described as follows: Tanguay_ZF_120hpf_CIRC_legacy: (Legacy) Oregon State University Tanguay Lab 120 Hour Post-fertilization zebrafish Assay for Circulatory Malformation (AID 2283651). In short, it runs like this: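 Using wild-type Tropical 5D zebrafish, we exposed dechorionated embryos from 6 to 120 hpf in embryo medium with 0.64% DMSO. Circulatory defects were scored as present or absent; 5uM trimethyltin chloride served as positive control.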

Records with an inconclusive call do not appear. The source made the active and inactive calls. The calls were made as follows, unless noted: active = hit-call score of the fitted dose curve at least 0.9, where 1 is the maximum; inconclusive = response in the unintended direction; inactive = score below 0.9.

Consider `NC(=O)c1nc(-c2cccc(-c3cc(F)ccc3OCC(F)(F)C(F)(F)F)c2)n[nH]1`, for which the AC50 in assay [1] is 28.7 µM (active); in assay [2], 27.8 µM (active); in assay [3], 28.1 µM (active); in assay [4], 26 µM (active); in assay [5], 25.8 µM (active); in assay [6], 24.8 µM (active). In addition, the concentration at half-maximal activity (AC50) in [8] was 26.4 µM (active); in assay [9], 27 µM (active); in [11], 26.6 µM (active). Further, the result in assay [7] and in [10] was inactive.
`c1ccc(C[n+]2cccc3ccccc32)cc1`: the compound was called inactive in [1], in assay [2], in assay [3], in assay [4], in assay [5] and in assay [6]. The outcome in [7], in [12], in assay [10] and in [11] was inactive.
In the case of `C[C@]12CC[C@@H]3c4ccc(O)cc4CC[C@H]3[C@@H]1CC[C@H]2O`, the result in [1], in assay [2], in assay [3], in assay [4], in assay [5] and in assay [6] was inactive. For the same compound, the outcome in [7], in [13], in [8], in assay [10], in assay [15] and in assay [17] was inactive. Besides, the result in assay [11] and in assay [18] was inactive. Also, the AC50 in assay [14] is 72.6 µM (active); in [16] it was 4.06 µM (active).
`O=C1CCC(C2CCCCC2)CC1`: the compound was called inactive in assay [1], in assay [2], in [3], in assay [4], in assay [6] and in assay [7]. Besides, the outcome in assay [19], in assay [8], in assay [10], in assay [16] and in assay [11] was inactive. Moreover, the AC50 in assay [17] was 43.8 µM (active).
Regarding `CCCCCCCCCC(=O)O`, the compound was called inactive in [1], in assay [3], in assay [4], in assay [5], in assay [6] and in assay [7]. For the same compound, the call in assay [19], in [8], in assay [9], in [10] and in [11] was inactive.
For the compound `Cc1occc1C(=O)Nc1ccc(C(=O)N2CCC(F)(F)/C(=C\C(=O)N3CCC(N4CCCCC4)CC3)c3ccccc32)cc1`, the result in assay [1], in [3], in assay [4], in [5], in assay [6] and in assay [7] was inactive. Also, the compound was classed as inactive in assay [13], in assay [9], in assay [10], in [15], in [11] and in assay [18]. Moreover, the AC50 in assay [14] is 41.9 µM (active).
With `NCc1cccc(C2CCN(C(=O)c3ccc(C#Cc4ccccc4F)o3)CC2)c1`, the compound was classed as inactive in assay [1], in assay [2], in assay [3], in assay [4], in assay [5] and in assay [7]. Further, the compound was classed as inactive in [12], in assay [8], in assay [9], in [10], in [16] and in assay [11]. Further, the AC50 in assay [17] was 9.98 µM (active).
For the compound `Cc1cc2c(cc1C(F)(F)F)N(C(=O)Nc1ccc(Oc3cccnc3C)nc1)CC2`, the result in assay [1], in assay [2], in assay [3], in assay [4], in [5] and in assay [7] was inactive. Also, the call in assay [12], in assay [8], in assay [10] and in assay [11] was inactive.
For the compound `CCCCCCCC[Si](OCC)(OCC)OCC`, the compound was classed as inactive in assay [1], in assay [2], in [4], in assay [5], in assay [7] and in assay [12]. Moreover, the outcome in assay [8], in assay [9], in [10] and in assay [11] was inactive.

For the origin of these results see PubChem BioAssay (EPA / NIEHS).
